Results filed as inconclusive are left out. A number with no mark means an inactive call. Calls come from the whole dose curve; as a rule, active = well fitted curve in either direction with a large enough effect (not every such curve was filed as active); inconclusive = small, poorly fitted or top-dose-only effect, or another doubt; inactive = flat fitted curve, though single readings scatter.
% is set by controls: 0 for no effect and ±100 for the full control effect.

The first test is described as follows: AP1 Signaling Pathway (AID 357).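 Note: ME-180 reporter cells stimulated with EGF at its EC50 level.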 Conditions: ME-180 AP-1-bla reporter, EGF-induced, beta-lactamase ratio, 5 h; at 38 µM (top of the series) unless noted. The procedure, abridged: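 Beta-lactamase reporter under AP-1 response element, ME-180 background. Stimulus: EC50 EGF. Compound exposure 5 h, 37 °C. Detection: CCF4, 2.5 h RT, 460/530 nm. Values: AC50 from titration.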
As for `COc1cc(CNC(=O)CCCCCCC(C)C)ccc1O`, the activity change, negative = inhibition is -1.77%.

On to `CCCc1c(OCCCOc2ccc(OCC(=O)O)cc2)ccc(C(C)=O)c1O`, for which the activity change, negative = inhibition is -9.01%.

On to `COc1cc(CC(=O)O)ccc1O`, for which the activity change, negative = inhibition is 8.32%.

As to `CSC(=N)N`, the activity change, negative = inhibition was -0.186%.

Turning to `N#Cc1cc2nc(O)c(O)nc2cc1[N+](=O)[O-]`, the activity change, negative = inhibition is -1.83%.

Consider `CCCCCCCCCCCCCCC[C@H](O)[C@H](N)CO`, for which the activity change, negative = inhibition is 5.73%.

Take `NCCCCN=C(N)N`: the activity change, negative = inhibition was -8.22%.

Turning to `CC(=O)NCCc1c[nH]c2ccc(O)cc12`, the activity change, negative = inhibition was -2.23%.

With `Cc1nc2c(OCc3ccccc3)cccn2c1CC#N`, the activity change, negative = inhibition is -13%.

For `CCCn1c(=O)c2c(ncn2C)n(CCC)c1=O`, the activity change, negative = inhibition was 2.31%.

In the case of `N=C(N)SCCN`, the activity change, negative = inhibition was 3.17%.

For the molecule `N#CC(C#N)=C(N)/C(C#N)=C/c1ccc(O)cc1`, the activity change, negative = inhibition was -3.7%.

For `Cc1cc2c(cc1Cl)N(C(=O)Nc1ccnc3ccccc13)CC2`, the activity change, negative = inhibition is -29.6%.

On to `NC1(C(=O)O)CCCCC1`, for which the activity change, negative = inhibition is -0.957%.

On to `CCCn1c(=O)c2[nH]c(-c3ccc(S(=O)(=O)O)cc3)nc2n(CCC)c1=O`, for which the activity change, negative = inhibition is 7.54%.

As for `Cn1ccnc1`, the activity change, negative = inhibition is -6.19%.

Turning to `O=C(O)C1CCNCC1`, the activity change, negative = inhibition is -3.06%.

On to `CCN1C(=O)C=CC1=O`, for which the activity change, negative = inhibition was -2.69%.

Turning to `COc1ccccc1N1CCN(CCN(C(=O)c2ccc(F)cc2)c2ccccn2)CC1`, the activity change, negative = inhibition is 1.26%.

As for `CC1CNCCN1S(=O)(=O)c1cccc2cnccc12` (centres undefined), the activity change, negative = inhibition is 2.59% [at 17.2 µM].

With `NC1(C(=O)O)CC1`, the activity change, negative = inhibition is 11.9%.

As to `NCCCCN`, the activity change, negative = inhibition was 15.3%.

For the molecule `CC(C)NCC(O)COc1ccc(CC(N)=O)cc1` (centres undefined), the activity change, negative = inhibition is 5.57% [at 17.2 µM].

Turning to `CC(C)(CO)Cc1cc(C(C)(C)C)c(O)c(C(C)(C)C)c1`, the activity change, negative = inhibition is 4.82%.

As to `COc1ccccc1N1CCN(CCCCNC(=O)c2ccc3ccccc3c2)CC1`, the activity change, negative = inhibition was 1.71%.

On to `N[C@H](C(=O)O)c1cc(O)cc(O)c1`, for which the activity change, negative = inhibition is 7.53%.

In the case of `COc1ccccc1N1CCN(CCCNc2c(C)c(=O)n(C)c(=O)n2C)CC1`, the activity change, negative = inhibition is 8.51%.

For `NOCC(=O)O`, the activity change, negative = inhibition was 12.3%.

As to `O=C(O)/C=C/c1ccc(O)c(O)c1`, the activity change, negative = inhibition is 5.87% [at 17.2 µM].

In the case of `O=c1cc(-c2ccccc2)[nH]c2nc(Cl)ccc12`, the activity change, negative = inhibition is -2.89%.

With `N[C@@H](Cc1c[nH]c2ccccc12)C(=O)O`, the activity change, negative = inhibition is 4%.

The next test is described as follows: NFAT Signaling Pathway (AID 444).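 Note: carbachol stimulus at about its EC50 of 1 µM final.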 Conditions: Jurkat NFAT-bla M1, carbachol, beta-lactamase ratio, 5 h; at 38 µM (top of the series) unless noted. In short, it runs like this:
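Jurkat cells with NFAT-driven β-lactamase reporter and co-expressed M1 receptor, stimulated with carbachol (final 1 uM, ~EC50), compound titration, 5 h at 37 °C. CCF4 loaded 1 h at RT; 460/530 nm ratio gave %activity and AC50.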
Regarding `COc1cc(CNC(=O)CCCCCCC(C)C)ccc1O`, the activity change, negative = inhibition was 7.5%.

Take `CCCc1c(OCCCOc2ccc(OCC(=O)O)cc2)ccc(C(C)=O)c1O`: the activity change, negative = inhibition was -26.4%.

As for `COc1cc(CC(=O)O)ccc1O`, the activity change, negative = inhibition was 6.22%.

`CSC(=N)N`: the activity change, negative = inhibition was 4.79%.

Turning to `N#Cc1cc2nc(O)c(O)nc2cc1[N+](=O)[O-]`, the activity change, negative = inhibition was 10.2%.

Take `CCCCCCCCCCCCCCC[C@H](O)[C@H](N)CO`: the activity change, negative = inhibition was 0.212%.

As to `NCCCCN=C(N)N`, the activity change, negative = inhibition is -4.07%.

Take `CC(=O)NCCc1c[nH]c2ccc(O)cc12`: the activity change, negative = inhibition is 7.32%.

In the case of `Cc1nc2c(OCc3ccccc3)cccn2c1CC#N`, the activity change, negative = inhibition was 4.14%.

For the molecule `CCCn1c(=O)c2c(ncn2C)n(CCC)c1=O`, the activity change, negative = inhibition is 0.366%.

For the molecule `N=C(N)SCCN`, the activity change, negative = inhibition was -0.506%.

With `N#CC(C#N)=C(N)/C(C#N)=C/c1ccc(O)cc1`, the activity change, negative = inhibition was 3.6%.

With `Cc1cc2c(cc1Cl)N(C(=O)Nc1ccnc3ccccc13)CC2`, the activity change, negative = inhibition is 4.5%.

For `NC1(C(=O)O)CCCCC1`, the activity change, negative = inhibition was 3%.

In the case of `CCCn1c(=O)c2[nH]c(-c3ccc(S(=O)(=O)O)cc3)nc2n(CCC)c1=O`, the activity change, negative = inhibition is 13.8%.

With `Cn1ccnc1`, the activity change, negative = inhibition was -1.47%.

For the molecule `O=C(O)C1CCNCC1`, the activity change, negative = inhibition was 11.3%.

On to `CCN1C(=O)C=CC1=O`, for which the activity change, negative = inhibition was 4.62%.

For `COc1ccccc1N1CCN(CCN(C(=O)c2ccc(F)cc2)c2ccccn2)CC1`, the activity change, negative = inhibition is -0.748%.

`CC1CNCCN1S(=O)(=O)c1cccc2cnccc12` (centres undefined): the activity change, negative = inhibition is 4.83% [at 17.2 µM].

Regarding `NC1(C(=O)O)CC1`, the activity change, negative = inhibition is -11.2%.

As to `NCCCCN`, the activity change, negative = inhibition is -2.09%.

For the molecule `CC(C)(CO)Cc1cc(C(C)(C)C)c(O)c(C(C)(C)C)c1`, the activity change, negative = inhibition was -10.6%.

For the molecule `COc1ccccc1N1CCN(CCCCNC(=O)c2ccc3ccccc3c2)CC1`, the activity change, negative = inhibition was -13.3%.

Consider `N[C@H](C(=O)O)c1cc(O)cc(O)c1`, for which the activity change, negative = inhibition is -1.35%.

For `COc1ccccc1N1CCN(CCCNc2c(C)c(=O)n(C)c(=O)n2C)CC1`, the activity change, negative = inhibition was -22.9%.

With `NOCC(=O)O`, the activity change, negative = inhibition is -5.75%.

In the case of `O=C(O)/C=C/c1ccc(O)c(O)c1`, the activity change, negative = inhibition was -10.8% [at 17.2 µM].

On to `O=c1cc(-c2ccccc2)[nH]c2nc(Cl)ccc12`, for which the activity change, negative = inhibition is -13%.

In the case of `N[C@@H](Cc1c[nH]c2ccccc12)C(=O)O`, the activity change, negative = inhibition is -12.3%.

The next test can be described thus: Stat Signaling Pathway (AID 446).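 Note: ME-180 cervical cancer cells given 40 pM IL-6 alongside compound; SIE-controlled beta-lactamase reporter measured as 460/530 nm FRET emission ratio.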 Conditions: ME-180 SIE beta-lactamase reporter, IL-6 stimulated, 5 h; at 38 µM (top of the series) unless noted. In short, it runs like this: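 ME-180 cells carrying a SIE-driven beta-lactamase reporter are stimulated with 40 pM IL-6 for 5 h at 37C in the presence of compound. The 460/530 nm FRET substrate ratio is read after 2.5 h at RT. Data are normalised to 300 pM IL-6 and to 125 nM JAK inhibitor controls.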
With `CCCc1c(OCCCOc2ccc(OCC(=O)O)cc2)ccc(C(C)=O)c1O`, the activity, negative = inhibition was 11.2%.

As to `CSC(=N)N`, the activity, negative = inhibition was -2.27%.

As for `N#Cc1cc2nc(O)c(O)nc2cc1[N+](=O)[O-]`, the activity, negative = inhibition is -26.5%.

Consider `NCCCCN=C(N)N`, for which the activity, negative = inhibition was -20.8%.

Turning to `CC(=O)NCCc1c[nH]c2ccc(O)cc12`, the activity, negative = inhibition is -51.8%.

In the case of `Cc1nc2c(OCc3ccccc3)cccn2c1CC#N`, the activity, negative = inhibition was -13.9%.

For the molecule `CCCn1c(=O)c2c(ncn2C)n(CCC)c1=O`, the activity, negative = inhibition was 28.8%.

For `N#CC(C#N)=C(N)/C(C#N)=C/c1ccc(O)cc1`, the activity, negative = inhibition is 5.06%.

On to `NC1(C(=O)O)CCCCC1`, for which the activity, negative = inhibition is 9.73%.

As to `CCCn1c(=O)c2[nH]c(-c3ccc(S(=O)(=O)O)cc3)nc2n(CCC)c1=O`, the activity, negative = inhibition was 42.3%.

Take `Cn1ccnc1`: the activity, negative = inhibition was 8.3%.

On to `O=C(O)C1CCNCC1`, for which the activity, negative = inhibition is -8.76%.

Regarding `CCN1C(=O)C=CC1=O`, the activity, negative = inhibition is -6.29%.

As for `CC1CNCCN1S(=O)(=O)c1cccc2cnccc12` (centres undefined), the activity, negative = inhibition was -1.62% [at 17.2 µM].

For the molecule `NCCCCN`, the activity, negative = inhibition was -10.8%.

On to `CC(C)NCC(O)COc1ccc(CC(N)=O)cc1` (centres undefined), for which the activity, negative = inhibition is 14% [at 17.2 µM].

On to `CC(C)(CO)Cc1cc(C(C)(C)C)c(O)c(C(C)(C)C)c1`, for which the activity, negative = inhibition was -24.1%.

Regarding `N[C@H](C(=O)O)c1cc(O)cc(O)c1`, the activity, negative = inhibition is 9.71%.

In the case of `COc1ccccc1N1CCN(CCCNc2c(C)c(=O)n(C)c(=O)n2C)CC1`, the activity, negative = inhibition is 0.762%.

Regarding `NOCC(=O)O`, the activity, negative = inhibition was 4.25%.

As to `O=C(O)/C=C/c1ccc(O)c(O)c1`, the activity, negative = inhibition is -8.31% [at 17.2 µM].

On to `O=c1cc(-c2ccccc2)[nH]c2nc(Cl)ccc12`, for which the activity, negative = inhibition is -25.2%.

Consider `N[C@@H](Cc1c[nH]c2ccccc12)C(=O)O`, for which the activity, negative = inhibition was -9.87%.

Values taken from PubChem BioAssay (NCATS).
